# Laboratory results reported in PMC4336329 (PLoS ONE, 2015).
# In all, about 310,000 compounds went through this assay and about 14,000 (4.5%) showed an effect of 50% or more. The effect is printed as a negative number. Many of the other results were omitted from the sample, so strong results are more common in it than they were.
# Target: human ether-à-go-go-related gene (hERG) potassium channel (human, UniProt Q12809)
# Test: primary screen, population patch clamp on CHO cells stably expressing hERG; higher = less effect of the substance
# 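Further: peak tail current of the secondary pulse compared with the same well before compound.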
# human ether-à-go-go-related gene (hERG) potassium channel, sequence (Q12809 whole entry, looked up): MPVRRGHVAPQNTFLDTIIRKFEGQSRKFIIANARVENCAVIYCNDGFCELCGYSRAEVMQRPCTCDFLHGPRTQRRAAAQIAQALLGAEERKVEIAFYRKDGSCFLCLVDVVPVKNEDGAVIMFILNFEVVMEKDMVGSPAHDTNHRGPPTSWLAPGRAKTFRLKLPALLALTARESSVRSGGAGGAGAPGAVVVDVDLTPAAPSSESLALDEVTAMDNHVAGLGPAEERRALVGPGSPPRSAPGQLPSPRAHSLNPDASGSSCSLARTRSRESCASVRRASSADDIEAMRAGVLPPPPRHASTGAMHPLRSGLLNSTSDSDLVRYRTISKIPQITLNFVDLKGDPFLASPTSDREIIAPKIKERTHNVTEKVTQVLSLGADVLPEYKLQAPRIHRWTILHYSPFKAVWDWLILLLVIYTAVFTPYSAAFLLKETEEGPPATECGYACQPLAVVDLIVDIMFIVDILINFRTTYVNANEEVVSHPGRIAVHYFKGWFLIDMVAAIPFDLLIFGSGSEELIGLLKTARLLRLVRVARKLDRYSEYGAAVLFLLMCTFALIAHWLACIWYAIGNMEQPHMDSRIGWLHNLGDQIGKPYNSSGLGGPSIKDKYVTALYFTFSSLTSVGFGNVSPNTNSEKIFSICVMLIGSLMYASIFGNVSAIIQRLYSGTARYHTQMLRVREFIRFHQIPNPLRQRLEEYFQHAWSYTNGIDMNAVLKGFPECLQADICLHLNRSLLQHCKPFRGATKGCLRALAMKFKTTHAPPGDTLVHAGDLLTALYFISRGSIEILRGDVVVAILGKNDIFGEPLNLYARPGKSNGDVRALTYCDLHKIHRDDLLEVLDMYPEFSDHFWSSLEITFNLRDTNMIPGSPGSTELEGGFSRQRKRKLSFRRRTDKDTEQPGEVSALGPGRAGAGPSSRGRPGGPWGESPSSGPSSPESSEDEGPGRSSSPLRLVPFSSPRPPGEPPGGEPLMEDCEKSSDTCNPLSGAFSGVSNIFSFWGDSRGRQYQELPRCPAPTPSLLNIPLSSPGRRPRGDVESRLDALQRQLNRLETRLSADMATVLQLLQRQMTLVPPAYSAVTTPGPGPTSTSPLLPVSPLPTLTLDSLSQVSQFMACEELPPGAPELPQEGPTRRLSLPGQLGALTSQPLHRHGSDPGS
row,SMILES,"hERG current change (%, negative = inhibition) at 10uM [%]"
1,CSc1nnc(SCC#N)s1,8.95
2,Cc1ccccc1CCN1CCCC(CN(C)CC(C)(C)C)C1 (centres unmarked),8.88
3,CCCOc1ccc(C(C)=O)cc1CSCCC#N,-1.08
4,Cc1ccccc1CN1C[C@@H]2C[C@@H](c3cn[nH]c3-c3ccc(F)cc3)N3CCC[C@@]23C1=O,-52.2
5,O=C1Nc2ccc(S(=O)(=O)NCc3ccco3)c3cccc1c23,-16.2
6,O=C(Cc1c(F)cccc1Cl)Nc1ccccc1C(=O)N1CCOCC1,3.32
7,O=C(O)C1CCCCC1C(=O)Nc1nc(-c2ccc(Cl)s2)cs1 (centres unmarked),13.7
8,Clc1ccc(C(c2nnnn2CCc2ccccc2)N2CCSCC2)cc1 (centres unmarked),0.814
9,O=C(NCCC1=CCCCC1)c1ccc(F)cc1,-9.04
10,CCCC(C)NC(=O)c1sc2nc3n(c(=O)c2c1C)CCC3 (centres unmarked),-6.29
11,COc1ccc(NS(=O)(=O)c2cn(C)cn2)cc1,11.9
12,Cc1cc(=O)cc(C)n1-c1ccc(F)cc1F,0.384
13,COc1ccc(C(CNC(=O)c2ccco2)N2CCCC2)cc1 (centres unmarked),-7.05
14,CCOC(=O)C1(Cc2ccccc2)CCN(Cc2cnn(CC)c2)CC1,-21.2
15,CC(=O)c1ccc(S(=O)(=O)N2CCN(CC(=O)Nc3ccccc3C(=O)NC3CC3)CC2)cc1,-75.4
16,COc1cccc(NC(=S)NCc2cccnc2)c1,8.76
17,CCOc1ccc(C2C(C#N)=C(N)N3C(=C2C#N)Sc2ccccc23)cc1 (centres unmarked),9.5
18,Cc1cc(OCC(=O)Nc2cnn(CCCC(=O)O)c2)ccc1Cl,18
19,CC(C)(C)C1CCC(OC(=O)C[N+]2(C)CCCCC2)CC1.[I-] (centres unmarked),23.1
20,COCCNC(=O)C(OC(=O)C1=Cc2ccccc2OC1)C(C)C (centres unmarked),10.3
21,COc1ccc(C(CNC(=O)c2cccc(NS(=O)(=O)c3ccc(Br)cc3)c2)N(C)C)cc1 (centres unmarked),-61.5
22,COc1ccc(Cc2noc(CN3CCN(Cc4cccc(Cl)c4)CC3)n2)cc1OC,-11.5

row,SMILES,"hERG current change (%, negative = inhibition) at 10uM [%]"
1,Cn1c(=O)c2c(ncn2CC(=O)N2CCN(c3cccc(Cl)c3)CC2)n(C)c1=O,-64.2
2,C/C=C\C=C\C(=O)N1CC2(CC(c3cccc(NC(=O)CC(c4ccccc4)c4ccccc4)c3)=NO2)C[C@H]1C(N)=O (some centres unmarked),0.883
3,CC1(C)Cc2nc3scc(NC(=O)c4ccccc4)c3cc2CO1,-0.679
4,Cc1c(CN(C)C)c2c(n1Cc1ccccc1)C(=O)c1ccccc1-2.Cl,-75.6
5,CN(C)S(=O)(=O)c1ccc2nnn(OCC(=O)NC34CC5CC(CC(C5)C3)C4)c2c1,-51.7
6,O=C(Oc1cccc([N+](=O)[O-])c1)N1CCCCC1,-0.619
7,COc1ccc(N(CC(=O)Nc2ccccc2C(=O)N2CCOCC2)S(=O)(=O)c2ccc(F)cc2)cc1,-44.6
8,COc1ccc(C(c2c(NC(=O)c3ccco3)sc(C)c2C)N2CCOCC2)cc1OC (centres unmarked),-15
9,CCOC(=O)c1[nH]c2ccc(Br)cc2c1NC(=O)CCN1CCC(C(=O)OCC)CC1,-73.9
10,O=C(NCCc1ccccc1)C(=O)Nc1ccc([N+](=O)[O-])cc1,-2.37
11,O=C(Nc1ccc(Nc2ccccc2)cc1)c1cc([N+](=O)[O-])ccc1Cl,11.2
12,CC(C)CN1CCN(Cc2cccc3ncccc23)CC1CCO (centres unmarked),-2.49
13,Cc1ccc(S(=O)(=O)c2c(N)n(CCCO)c3nc4ccccc4nc23)cc1,-21.4
14,CSc1nnc(-c2ccccc2)n1C,5.22
15,O=C(O)c1ccc(/C=N/N2CCN(C3c4ccccc4-c4ccccc43)CC2)cc1,12.1
16,Cc1sc(N)c(C(=O)c2ccccc2)c1C,9.41
17,O=C(NCC(c1ccco1)N1CCc2ccccc2C1)c1ccc(F)cc1 (centres unmarked),-10.7
18,COc1cccc(-c2noc(Cn3nc(C)c([N+](=O)[O-])c3C)n2)c1,-6.89
19,CCOC(=O)c1cc(-c2ccccc2)sc1NC(=O)C(C)C,13.8
20,CC(NC(=O)c1ccc(Cl)cc1)C1CC2CCC1C2 (centres unmarked),2.08
21,c1ccc(Nc2ccccn2)nc1,7.19
22,CCOC(=O)c1c(-c2ccc(C)o2)csc1N,20.5

row,SMILES,"hERG current change (%, negative = inhibition) at 10uM [%]"
1,CCCCC(C(=O)NC(=O)NCc1ccccc1)N1C(=O)c2ccccc2C1=O (centres unmarked),11
2,COCCNC(=O)C1CCN(S(=O)(=O)c2c(C)noc2/C=C/c2cccs2)CC1,-34.7
3,O=C(NCc1cccnc1)c1cccc(-c2cc3ccccc3oc2=O)c1,-63.9
4,O=C(N/N=C/c1c(Cl)cccc1Cl)c1cccc(F)c1,3.24
5,CCN1C(=O)/C(=C/C=C2\C=CN(CC)c3ccccc32)SC1=S,-4.57
6,CCOC(=O)CSCC(=O)N1CCC(Cc2ccccc2)CC1,3.24
7,CCOc1ccccc1NC(=O)C1CCN(c2ccc(S(=O)(=O)N3CCCC3)cc2)CC1,-6.65
8,CC(C)NS(=O)(=O)c1ccc(NC(=O)NC2CCCCC2)cc1,1.79
9,CCOC(=O)c1ccc(NC(=O)CC2C(=O)N(c3ccc(F)cc3)C(=O)N2CCC(C)C)cc1 (centres unmarked),-8.43
10,S=C(NCc1ccccc1)N1CCN(C(=S)NCc2ccccc2)CC1,12.9
11,COc1ccccc1-n1c(CCC(=O)O)ccc1-c1ccccc1,-12.9
12,Cc1cccc(CN2CCC(C(=O)Nc3cccc(-c4cccc(F)c4)c3)CC2)n1,-74
13,O=C(NCc1ccccc1)C(=O)NCC1OCCN1S(=O)(=O)c1ccc2c(c1)OCCO2 (centres unmarked),-3.14
14,C=CCN(CC=C)S(=O)(=O)c1ccc(NC(=S)NC(=O)/C=C/c2cccc3ccccc23)cc1,1.52
15,CCOc1ccc(CN(C)CC(=O)c2c(N)n(Cc3ccccc3)c(=O)n(CC)c2=O)cc1OC,-75.5
16,O=C(Nc1ccc(Cl)c([N+](=O)[O-])c1)c1cnccn1,-10.4
17,COc1ccc(-n2cc(CN3CCCC3)c(-c3cccc(F)c3)n2)cc1,-57
18,C=CCn1cc(C(=O)NCCCOC)c(=O)c2cc(S(=O)(=O)N3CCC(C)CC3)ccc21,-32.9
19,CN1CCN(CCC(=O)Nc2cccc(F)c2)CC1,-1.22
20,COc1ccc(C(=O)Nc2nc3ccccc3[nH]2)cc1OC,-6.47
21,Cc1c(N=Cc2c(O)n(CCc3ccc(F)cc3)c(=O)[nH]c2=O)c(=O)n(-c2ccccc2)n1C,-61.9
22,CC(O)CNC(=O)c1ccc(-c2nn(C)c(=O)c3ccccc23)cc1 (centres unmarked),-0.479

row,SMILES,"hERG current change (%, negative = inhibition) at 10uM [%]"
1,COc1ccc(S(=O)(=O)N2CCC(c3nc4ccccc4[nH]3)CC2)cc1,10.3
2,O=C(Cn1c(N2CCN(c3ccccc3)CC2)nc2ccccc21)c1ccccc1,-16.1
3,COC(=O)CCC(=O)c1oc2ccc(OC)cc2c1N,4.41
4,CCOc1ccc(/C=N/N2C(=O)C(CC(=O)Nc3ccc(F)cc3F)SC2=NC)cc1OC (centres unmarked),3.82
5,COC(=O)c1ccc(-c2ccc(/C=N/N3C(=O)C4C5C=CC(CC5)C4C3=O)o2)cc1 (centres unmarked),-16.1
6,O=C(C1=C[C@@H](c2ccc(C(F)(F)F)cc2)C[C@@H](OCCCCO)O1)N1CCN(Cc2ccccc2)CC1,-60.6
7,CCc1cc2c(=O)nc3n(c2s1)Cc1ccccc1/C3=C(/O)c1ccc(F)cc1,-3.7
8,CC(C)CN1CCN(Cc2cccn2-c2ccc(Cl)cn2)CC1CCO (centres unmarked),-64.6
9,CSCC[C@H](NC(=O)OC(C)(C)C)c1nnc(SCc2ccccc2)o1,-51.3
10,O=C(Cn1cc(SCc2cccc(Cl)c2)c2ccccc21)N1CCOCC1,-33.1
11,CC(=O)Nc1ccc2nc(CN3CCN(Cc4ccc(F)cc4)C(CCO)C3)ccc2c1 (centres unmarked),-28.8
12,Fc1ccc(CN2CCC(Cc3ccccc3)CC2)cc1F,2.03
13,COc1ccc(CNS(=O)(=O)c2ccc(S(=O)(=O)N3CCCCC3)cc2)cc1,7.34
14,COc1ccc(CCNCc2cccc(C(F)(F)F)c2)cc1OC.O=C(O)C(=O)O,0.584
15,CS(=O)(=O)N(CC(=O)N1CCN(c2ccc(F)cc2)CC1)c1cccc(Cl)c1,-49.9
16,Cc1ccccc1CNC(=O)CCCn1ncn2c(cc3occc32)c1=O,-14.7
17,COc1ccc(CNC(=O)CN(Cc2ccc(OC)cc2)C(=O)CCC(=O)Nc2ccccn2)cc1,-64.4
18,COc1ccccc1N/C(N)=N/c1nc(C)cc(C)n1,-32.9
19,O=C(NC1CCS(=O)(=O)C1)/C(=C\c1ccccc1)NC(=O)c1ccccc1 (centres unmarked),-11
20,C#CCOC(=O)C[N+](C)(C)CC#Cc1ccccc1.[Cl-],33.3
